In PubChem BioAssay (NCI):
“And” between values parts separate entries of the source, which are not always exact repeats. Equal entries are not always repeated. This is part of a sample that, as a whole, favours compounds with a hit. Of some 83,000 tested, about 20% had one in any assay.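 Growth was measured after 48 h exposure to one concentration of compound in 96-well plates. Values under 10 count as active.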 The source made the active and inactive calls.

What was measured:
Test in all cases: NCI-60 one-dose screen, 48 h (100 = growth as untreated, 0 = no growth, -100 = all killed)
Details in all cases: 10 µM unless noted
MOLT-4 leukemia = tested on: MOLT-4 leukemia
SR leukemia = tested on: SR leukemia
RPMI-8226 leukemia = tested on: RPMI-8226 leukemia
OVCAR-8 ovarian = tested on: OVCAR-8 ovarian
OVCAR-5 ovarian = tested on: OVCAR-5 ovarian
OVCAR-4 ovarian = tested on: OVCAR-4 ovarian
SK-OV-3 ovarian = tested on: SK-OV-3 ovarian
OVCAR-3 ovarian = tested on: OVCAR-3 ovarian
HS 578T breast = tested on: HS 578T breast
NCI/ADR-RES ovarian = tested on: NCI/ADR-RES ovarian
T-47D breast = tested on: T-47D breast
MDA-MB-435 melanoma = tested on: MDA-MB-435 melanoma
SW-620 colon = tested on: SW-620 colon
MCF7 breast = tested on: MCF7 breast
HCT-116 colon = tested on: HCT-116 colon
HCC-2998 colon = tested on: HCC-2998 colon
KM12 colon = tested on: KM12 colon
BT-549 breast = tested on: BT-549 breast
IGROV1 ovarian = tested on: IGROV1 ovarian

Measured: growth

Cc1nnc([S-])o1.[Au+].c1ccc([PH+](c2ccccc2)c2ccccc2)cc1
inactive: MOLT-4 leukemia 38.6% | SR leukemia 20.8% | RPMI-8226 leukemia 17.2% | OVCAR-8 ovarian 44.8% | OVCAR-5 ovarian 110% | OVCAR-4 ovarian 60.4% | SK-OV-3 ovarian 111% | HS 578T breast 30.4% | NCI/ADR-RES ovarian 99.6% | T-47D breast 29.6% | MDA-MB-435 melanoma 43.9% | MCF7 breast 10.3% | HCT-116 colon 21.6% | HCC-2998 colon 80.2% | KM12 colon 74.2%
active: OVCAR-3 ovarian -61.4% | SW-620 colon -11.8%

CC[C@H](C)[C@H](NC(=O)CN(C)C)C(=O)N(C)[C@H](C[C@@H](OC(C)=O)c1nc(C(=O)NC23C4C5C2C2C3C4C52C(=O)OC)cs1)C(C)C (stereo partly drawn)
active: OVCAR-3 ovarian -34% | BT-549 breast 4.22% | MDA-MB-435 melanoma -59.9% | HCT-116 colon -2.36%
inactive: MOLT-4 leukemia 11% | SR leukemia 10.4% | RPMI-8226 leukemia 20.1% | OVCAR-8 ovarian 21.6% | OVCAR-5 ovarian 71.4% | OVCAR-4 ovarian 48.7% | SK-OV-3 ovarian 35.1% | HS 578T breast 19.8% | NCI/ADR-RES ovarian 63.7% | T-47D breast 62.9% | MCF7 breast 21.6% | HCC-2998 colon 18.5% | KM12 colon 13.2%

O=[N+]([O-])c1ccc(P(=O)(O)O)cc1
inactive: MOLT-4 leukemia 102% | SR leukemia 94.8% | RPMI-8226 leukemia 108% | OVCAR-8 ovarian 103% | OVCAR-5 ovarian 101% | OVCAR-4 ovarian 96.2% | SK-OV-3 ovarian 99.8% | IGROV1 ovarian 102% | OVCAR-3 ovarian 113% | HS 578T breast 108% | NCI/ADR-RES ovarian 103% | MDA-MB-435 melanoma 101% | SW-620 colon 105% | MCF7 breast 91.2% | HCT-116 colon 96.6% | HCC-2998 colon 102% | KM12 colon 115%

CC[CH2][Sn]([Cl])([Cl])[CH2]CC.Oc1ccccc1C=NCCN=Cc1ccccc1O
inactive: MOLT-4 leukemia 40.2% and 12.6% | SR leukemia 24.8% and 21.8% | OVCAR-8 ovarian 87.8% and 72.5% | OVCAR-5 ovarian 97.1% and 84.2% | OVCAR-4 ovarian 69.6% | SK-OV-3 ovarian 109% and 92.2% | OVCAR-3 ovarian 86.8% and 44.3% | HS 578T breast 77.7% and 48.6% | NCI/ADR-RES ovarian 90.7% and 91.1% | BT-549 breast 72.7% and 37.4% | MDA-MB-435 melanoma 71.8% and 50.1% | MCF7 breast 21.9% and 17.1% | HCT-116 colon 66.2% and 60.3% | HCC-2998 colon 66.5% and 52.5% | KM12 colon 88.4% and 79.7%
active: RPMI-8226 leukemia -24.1% and -10.1% | T-47D breast -86.4% and -71% | SW-620 colon 2.07% and -59.7%

CCN1C(=O)CC(=O)N(CC)C1=S
inactive: MOLT-4 leukemia 109% | SR leukemia 101% | RPMI-8226 leukemia 104% | OVCAR-8 ovarian 109% | OVCAR-5 ovarian 85.7% | OVCAR-4 ovarian 89.9% | SK-OV-3 ovarian 99.7% | OVCAR-3 ovarian 112% | HS 578T breast 102% | NCI/ADR-RES ovarian 73.9% | T-47D breast 98.1% | BT-549 breast 94.5% | MDA-MB-435 melanoma 105% | SW-620 colon 108% | MCF7 breast 100% | HCT-116 colon 93.8% | KM12 colon 106%

COc1ccc2c(c1)C1(C)CCN(C)CC(C1)C2O (stereo not drawn)
inactive: MOLT-4 leukemia 94.1% | SR leukemia 94.2% | RPMI-8226 leukemia 98.7% | OVCAR-8 ovarian 101% | OVCAR-5 ovarian 99.3% | OVCAR-4 ovarian 103% | SK-OV-3 ovarian 107% | IGROV1 ovarian 86.9% | OVCAR-3 ovarian 109% | HS 578T breast 116% | BT-549 breast 98.2% | MDA-MB-435 melanoma 105% | MCF7 breast 96% | HCT-116 colon 97.8% | HCC-2998 colon 89.9% | KM12 colon 102%

Nc1ccc2c(c1)Cc1cc(N)ccc1-2
inactive: MOLT-4 leukemia 104% | SR leukemia 95% | RPMI-8226 leukemia 68.6% | OVCAR-8 ovarian 99.7% | OVCAR-5 ovarian 107% | OVCAR-4 ovarian 95.5% | SK-OV-3 ovarian 82.3% | IGROV1 ovarian 83.2% | OVCAR-3 ovarian 87.6% | HS 578T breast 84.4% | NCI/ADR-RES ovarian 96.2% | MDA-MB-435 melanoma 91.8% | SW-620 colon 98.9% | MCF7 breast 59.9% | HCT-116 colon 97.9% | HCC-2998 colon 96.2% | KM12 colon 82.6%

O=c1c2ccccc2nc(-c2ccccc2Cl)n1-c1nnc(C(F)(F)F)s1
inactive: OVCAR-8 ovarian 32.7% | OVCAR-5 ovarian 78.2% | OVCAR-4 ovarian 37.5% | IGROV1 ovarian 37.6% | OVCAR-3 ovarian 18.7% | HS 578T breast 26.7% | NCI/ADR-RES ovarian 11.6% | T-47D breast 43.5% | BT-549 breast 22.3% | MDA-MB-435 melanoma 57.8% | SW-620 colon 37.5% | MCF7 breast 21.4% | HCT-116 colon 16.8% | HCC-2998 colon 17.6% | KM12 colon 29.1%
active: MOLT-4 leukemia 3.92% | SR leukemia -6.69% | RPMI-8226 leukemia 0.839%

O=C(Cc1ccccc1)NC(O)C(Cl)(Cl)Cl (stereo not drawn)
inactive: MOLT-4 leukemia 96.1% | SR leukemia 101% | RPMI-8226 leukemia 104% | OVCAR-8 ovarian 96.1% | OVCAR-5 ovarian 111% | OVCAR-4 ovarian 105% | SK-OV-3 ovarian 106% | OVCAR-3 ovarian 124% | HS 578T breast 124% | NCI/ADR-RES ovarian 107% | T-47D breast 110% | BT-549 breast 96.8% | MDA-MB-435 melanoma 109% | MCF7 breast 93.1% | HCT-116 colon 107% | HCC-2998 colon 110% | KM12 colon 119%

C=C1C(=O)OC2CC3(C)OC3C3OC3C3=CC(OC3=O)C12 (stereo not drawn)
active: SW-620 colon 3.21% and 7.75%
-30.3% (active) and 58.3% (inactive): MOLT-4 leukemia
2.43% (active) and 17.7% (inactive): HCT-116 colon
inactive: SR leukemia 10.7% and 47.9% | RPMI-8226 leukemia 97.9% and 38% | OVCAR-8 ovarian 87.2% and 88.6% | OVCAR-5 ovarian 106% and 104% | OVCAR-4 ovarian 60% and 92.5% | SK-OV-3 ovarian 103% and 106% | IGROV1 ovarian 102% and 107% | OVCAR-3 ovarian 41.8% | HS 578T breast 96.8% | NCI/ADR-RES ovarian 35.9% and 103% | MDA-MB-435 melanoma 98.3% and 98.4% | MCF7 breast 84.4% and 78.6% | HCC-2998 colon 103% | KM12 colon 104% and 103%

Cc1cc(N(CCCl)CCCl)ccc1C=Nc1ccc(-c2csc(-c3ccccc3)n2)cc1
inactive: MOLT-4 leukemia 22.5% | SR leukemia 31.4% | RPMI-8226 leukemia 77.3% | OVCAR-8 ovarian 91.3% | OVCAR-5 ovarian 120% | OVCAR-4 ovarian 89.6% | SK-OV-3 ovarian 71.6% | OVCAR-3 ovarian 89.7% | HS 578T breast 107% | NCI/ADR-RES ovarian 82.4% | T-47D breast 57.8% | BT-549 breast 67.2% | MDA-MB-435 melanoma 95.2% | SW-620 colon 83.1% | MCF7 breast 48% | HCT-116 colon 89.8% | HCC-2998 colon 94.2% | KM12 colon 89.5%

CNC(=O)Oc1ccc(Cl)cc1SSc1cc(Cl)ccc1OC(=O)NC
inactive: MOLT-4 leukemia 52.9% | SR leukemia 67.7% | RPMI-8226 leukemia 48.1% | OVCAR-8 ovarian 78.8% | OVCAR-5 ovarian 121% | OVCAR-4 ovarian 74.5% | SK-OV-3 ovarian 104% | OVCAR-3 ovarian 54.7% | HS 578T breast 85.6% | NCI/ADR-RES ovarian 81.2% | T-47D breast 57.2% | BT-549 breast 96.4% | MDA-MB-435 melanoma 75.5% | SW-620 colon 87.2% | MCF7 breast 91.8% | HCT-116 colon 91.2% | HCC-2998 colon 99.8% | KM12 colon 98.5%

OCCNC1CCCCC1
inactive: MOLT-4 leukemia 89.2% | SR leukemia 94.2% | RPMI-8226 leukemia 108% | OVCAR-8 ovarian 112% | OVCAR-5 ovarian 98% | SK-OV-3 ovarian 105% | IGROV1 ovarian 111% | OVCAR-3 ovarian 112% | HS 578T breast 108% | NCI/ADR-RES ovarian 115% | T-47D breast 98.4% | BT-549 breast 113% | MDA-MB-435 melanoma 106% | SW-620 colon 108% | MCF7 breast 101% | HCT-116 colon 94.3% | KM12 colon 107%

O=[N+]([O-])c1c(Cl)cc(Cl)c([N+](=O)[O-])c1Cl
active: KM12 colon -2.82%
inactive: MOLT-4 leukemia 80.8% | SR leukemia 69% | RPMI-8226 leukemia 90.2% | OVCAR-8 ovarian 94.7% | OVCAR-5 ovarian 115% | SK-OV-3 ovarian 111% | IGROV1 ovarian 100% | OVCAR-3 ovarian 78.3% | HS 578T breast 109% | NCI/ADR-RES ovarian 103% | SW-620 colon 65.6% | MCF7 breast 45.9% | HCT-116 colon 88.5% | HCC-2998 colon 114%

CNC(=O)CCl
inactive: MOLT-4 leukemia 118% | SR leukemia 109% | RPMI-8226 leukemia 106% | OVCAR-8 ovarian 105% | OVCAR-5 ovarian 107% | SK-OV-3 ovarian 102% | OVCAR-3 ovarian 113% | HS 578T breast 104% | NCI/ADR-RES ovarian 103% | MDA-MB-435 melanoma 101% | SW-620 colon 107% | MCF7 breast 98.2% | HCT-116 colon 99.6% | HCC-2998 colon 95.1% | KM12 colon 108%

O=[N+]([O-])c1cc(Cl)c(Cl)cc1Cl
inactive: MOLT-4 leukemia 102% and 103% | SR leukemia 86.5% and 108% | RPMI-8226 leukemia 97.4% and 112% | OVCAR-8 ovarian 108% | OVCAR-5 ovarian 110% and 99.6% | SK-OV-3 ovarian 123% and 110% | OVCAR-3 ovarian 119% | HS 578T breast 95.9% | NCI/ADR-RES ovarian 102% and 104% | T-47D breast 107% and 108% | BT-549 breast 121% and 119% | MDA-MB-435 melanoma 101% and 107% | MCF7 breast 99% and 113% | HCT-116 colon 107% and 106% | HCC-2998 colon 94.2% and 118% | KM12 colon 109% and 113%

CC12CCC3C4CCC(=O)C=C4CCC3C1CC1CC(=O)OC12 (stereo not drawn)
inactive: MOLT-4 leukemia 95.6% | SR leukemia 90.6% | RPMI-8226 leukemia 94.3% | OVCAR-8 ovarian 97.2% | OVCAR-5 ovarian 107% | OVCAR-4 ovarian 103% | IGROV1 ovarian 96.7% | OVCAR-3 ovarian 101% | HS 578T breast 95.7% | NCI/ADR-RES ovarian 101% | T-47D breast 101% | BT-549 breast 107% | MDA-MB-435 melanoma 112% | SW-620 colon 102% | MCF7 breast 98.7% | HCT-116 colon 97.1% | HCC-2998 colon 110% | KM12 colon 96%
